According to PubChem BioAssay (NCI):
Compounds without any hit were thinned out: in the full panel of roughly 79,000, 15% have a hit. Activity calls are given as the source filed them. Cut-off read from the data, not from the text of the source: active = growth inhibition above about 70%; inactive = the rest.

Tests used:
[1] = NCI Yeast Anticancer Drug Screen. Data for the rad50 strain (AID 155);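 note: 0% = growth of vehicle-only cultures of the same strain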; settings: S. cerevisiae rad50 strain growth inhibition; at 50.0 µM; stronger effect = higher value
Method in brief: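 Readout: growth inhibition relative to vehicle-treated cultures. Compound exposure was carried out in a genetically defined yeast strain deficient in DNA damage repair.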

[2] = NCI Yeast Anticancer Drug Screen. Data for the mec2-1 strain (AID 157); settings: S. cerevisiae mec2-1 strain, at 50.0 µM, stronger effect = higher value
Method in brief: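 mec2-1 yeast strain, carrying an alteration in DNA damage repair or cell cycle control, was exposed to compounds; growth inhibition was measured relative to vehicle-treated controls.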

[3] = NCI Yeast Anticancer Drug Screen. Data for the sgs1 mgt1 strain (AID 161);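 note: 0% = growth of cultures given vehicle only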; settings: S. cerevisiae sgs1 mgt1 strain, at 50.0 µM, stronger effect = higher value
Method in brief: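 Compounds are added to genetically altered yeast, and growth is compared with cultures given vehicle alone to give percent inhibition.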

[4] = NCI Yeast Anticancer Drug Screen. Data for the cln2 rad14 strain (AID 165);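 note: 0% = growth equal to vehicle treated cultures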; settings: S. cerevisiae cln2 rad14 strain, at 50.0 µM, stronger effect = higher value
Method in brief: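 Yeast carrying cln2 and rad14 alterations (cell cycle control and DNA damage repair) were exposed to compounds. Growth inhibition was measured against vehicle-treated controls.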

[5] = NCI Yeast Anticancer Drug Screen. Data for the bub3 strain (AID 167); settings: S. cerevisiae bub3 mutant strain, at 50.0 µM, stronger effect = higher value
Method in brief: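 Readout: yeast growth inhibition, expressed relative to vehicle-only wells. The test organism is a mutant strain from a panel with lesions in DNA repair or checkpoint genes.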

[6] = NCI Yeast Anticancer Drug Screen. Data for the mlh1 rad18 strain (AID 175); settings: S. cerevisiae mlh1 rad18 strain growth inhibition; at 50.0 µM; stronger effect = higher value
Method in brief: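 Growth inhibition of the yeast strain was measured after compound exposure and expressed relative to vehicle-treated controls. The strain carries defined defects in DNA damage repair.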

Measured: growth inhibition

CNc1ccc(C(=O)N(C(=O)NC2CCCCC2)C2CCCCC2)cc1
inactive: [1] -6.65% | [2] -5.6% | [3] 4.7% | [4] -6.85% | [5] -1.95% | [6] 5.15%

CO[Si](CCCN)(OC)OC
inactive: [1] -0.65% | [2] -44.8% | [3] -13.4% | [4] -8.7% | [5] 11.8% | [6] 35.9%

COc1cc(C2c3cc4c(c(OC(=O)c5ccncc5)c3CC3COC(=O)C32)OCO4)cc(OC)c1OC (configuration not stated)
inactive: [1] 1.15% | [2] -11.6% | [3] 35.8% | [4] 15.8% | [5] 5.8% | [6] -0.05%

CN(C)C(=O)c1ccccc1
inactive: [1] 29.6% | [2] 6.25% | [3] -0.35% | [4] 13.9% | [5] -9.25% | [6] 1.55%

COC(=O)C(=O)c1cc(C)n(C)c(=O)c1CN1C(=O)c2ccccc2C1=O
inactive: [1] -14.2% | [2] 14.8% | [3] 13.8% | [4] -18.9% | [5] -11.8% | [6] -12.8%

Cc1cc(C)c(/C=C\C(=O)c2ccccc2)c(C)c1
inactive: [1] 9.75% | [2] -7.65% | [3] -4.3% | [4] -37.9% | [5] 6.15% | [6] -15.5%

O=C(Nc1ccccc1Cl)Oc1ccc(Cl)cc1Cl
inactive: [1] 3.5% | [2] 20.1% | [3] 7.4% | [4] -15.1% | [5] -6.05% | [6] -9.45%

O=C(OCCN1CCOCC1)c1cc2ccccc2oc1=O
inactive: [1] 1.8% | [2] 2.65% | [3] 6.35% | [4] -45.7% | [5] -0.2% | [6] -2.65%

CCOC(=O)C1SC(=Nc2ccc(C)c(C)c2)N=C1C (configuration not stated)
inactive: [1] -20.2% | [2] -7.4% | [3] -22.4% | [4] 19.7% | [5] 4.85% | [6] 7.15%

c1ccc2c(c1)CCOC2
inactive: [1] -0.4% | [2] 5.9% | [3] 3.45% | [4] 6.5% | [5] 8.55% | [6] -3.1%

CCOC(=O)C1C(=O)C(=O)N(C)C1c1ccccc1 (configuration not stated)
inactive: [1] -2.6% | [2] 16.3% | [3] 8.1% | [4] -49.9% | [5] 2.7% | [6] 8.55%

Clc1cccc(-c2nnc(-c3nn(-c4ccccc4)c4nc5ccccc5nc34)o2)c1
inactive: [1] -16.4% | [2] -31.3% | [3] -47.2% | [4] 6.1% | [5] -17.1% | [6] -10.8%

O=C(CCl)Nc1cc(C(F)(F)F)ccc1Cl
inactive: [1] -0.15% | [2] 1.75% | [3] 18.1% | [4] 4.85% | [5] 23.9% | [6] 1.15%

CN(C)C(=O)c1cc2ccccc2[nH]1
inactive: [1] 28.9% | [2] 16.4% | [3] 6.7% | [4] 12.8% | [5] 3.75% | [6] 20.2%

O=c1ccc2ccc(O)c(O)c2o1
inactive: [1] -10.9% | [2] -5.3% | [3] 12.9% | [4] 18.1% | [5] 30.7% | [6] 1.5%

COc1cc(C(CC(=O)O)CC(=O)O)cc(OC)c1OC
inactive: [1] -2.45% | [2] -8.8% | [3] 25.4% | [4] 7.05% | [5] 15.6% | [6] 12.6%

O=C1CSc2nc3c(I)cc(I)cc3c(=O)n21
inactive: [1] 2.65% | [2] 6.2% | [3] -0.75% | [4] -25.1% | [5] -7.3% | [6] -0.6%

Cc1ccc(C(=O)OC(C)C)cc1N=NN(C)C
inactive: [1] 32.4% | [2] -11.4% | [3] 11.1% | [4] 27.1% | [5] 6.45% | [6] -15.9%

CCC[N+]1([O-])CCOCC1
inactive: [1] -8.2% | [2] -1.8% | [3] -5.55% | [4] 26.4% | [5] 14.3% | [6] -18.1%

COc1ccc2cccc(C(=O)O)c2c1
inactive: [1] 1.3% | [2] -10.3% | [3] -6.5% | [4] 3.35% | [5] -15.6% | [6] -21.6%

CCC(CC(C)C)C(=O)OCCBr (configuration not stated)
inactive: [1] 17.9% | [2] 15.2% | [3] 20.6% | [4] -12.8% | [5] 45.5% | [6] 14.4%

CC(=O)OCCn1c(Cc2ccc(C)cc2)nn(C(C)=O)c1=O
inactive: [1] 16.6% | [2] 5.5% | [3] 11.8% | [4] 3.4% | [5] 5.9% | [6] -0.95%

CCOc1ccc(NC(=O)C(C)O)cc1 (configuration not stated)
inactive: [1] -29.9% | [2] -14.4% | [3] -20.2% | [4] 6.1% | [5] -3.65% | [6] -14.3%

CCCCCCC(C)N1C(=O)c2ccccc2C1=O (configuration not stated)
inactive: [1] 6.25% | [2] 6.75% | [3] 4.75% | [4] -39.1% | [5] 0.7% | [6] -8.4%

O=C(CC(=O)C1CCOC1=O)C(=O)Nc1cccc(Cl)c1 (configuration not stated)
inactive: [1] -13.8% | [2] -8.55% | [3] 5.5% | [4] -10.7% | [5] -12% | [6] 21.4%

O=C1COC(c2ccccc2O)=NN1CCCN1CCCC1
inactive: [1] 12.9% | [2] -23.8% | [3] 21% | [4] -3.4% | [5] 14.1% | [6] 25.3%

O=C1CC(c2ccccc2)Oc2cc(O)cc(O)c21 (configuration not stated)
inactive: [1] 9.1% | [2] -30.8% | [3] 9.2% | [4] 22.6% | [5] -14.4% | [6] 16.7%

NCC=C1C2CC3CC(C2)CC1C3
inactive: [1] 1.9% | [2] -7.25% | [3] 1.4% | [4] -26.4% | [5] -13.7% | [6] 12.6%

O=[N+]([O-])c1ccc(Nc2ccccc2)c2nonc12
inactive: [1] -22.2% | [2] 4.45% | [3] -0.1% | [4] 26.4% | [5] 13.8% | [6] 29.4%

C=CC(C)(CCC=C(C)C)OC(C)=O (configuration not stated)
inactive: [1] 27.6% | [2] 5.75% | [3] 14.7% | [4] 1.9% | [5] 23.9% | [6] 34.7%

CCOC(=O)CC1(C)c2nc(NC(C)=O)sc2Cc2sc(NC(C)=O)nc21
inactive: [1] -2.2% | [2] -8.9% | [3] 0.8% | [4] -26.6% | [5] -2.4% | [6] -15.5%

CC1CCCC2(C1)OCC(O)CO2 (configuration not stated)
inactive: [1] 23.2% | [2] -2.2% | [3] 8.8% | [4] 12.8% | [5] 7.65% | [6] 10.2%

COc1ccc2c3c([nH]c2c1)CCN(Cc1ccccc1)C3
inactive: [1] -31.1% | [2] -21.6% | [3] 13.8% | [4] 19.6% | [5] 15.2% | [6] 1.1%

COc1ccc2c(c1)OC1(OCCO1)[C@@H]1C2CC[C@@]2(C)C1CCC21OCCO1 (some centres not stated)
inactive: [1] 48.2% | [2] 17.9% | [3] 38.9% | [4] 28.8% | [5] 15.8% | [6] 58.5%

Cc1cc2n(n1)C(=O)CC(=O)C2
inactive: [1] 8.4% | [2] 1% | [3] 2.25% | [4] -24.4% | [5] -1.2% | [6] -3.7%

CNc1nnnn1-c1ccccc1C
inactive: [1] -10.8% | [2] -3.55% | [3] -10.8% | [4] -86.5% | [5] -4.05% | [6] -8.05%

COC(=O)C(Cc1nc2ccccc2[nH]c1=O)/C(=N\NC(C)(C)C)C(=O)Nc1c(C)cc(Br)cc1C (configuration not stated)
inactive: [1] 17.2% | [2] -4.55% | [3] 5.9% | [4] -35.8% | [5] 3.7% | [6] -3%

CC1C(=O)N2C(=O)C(C)C(C)C(=O)N2C(=O)C1C (configuration not stated)
inactive: [1] 1.8% | [2] -6.25% | [3] 7.9% | [4] -12.8% | [5] 3.85% | [6] -12.5%

CN1c2ccccc2C(=O)NC12CCN(CCCC(=O)c1ccc(F)cc1)CC2
inactive: [1] 6.6% | [2] 6.95% | [3] 46.8% | [4] 35.6% | [5] 21.9% | [6] 7%

CNC(=S)N(C)/N=C/c1ccccc1
inactive: [1] 10.3% | [2] 2.4% | [3] -3.75% | [4] -28.9% | [5] -7.15% | [6] 3%

Cc1cc(OCCCCCCC[N+](C)(C)Cc2ccc([N+](=O)[O-])o2)c(C(C)C)cc1Cl
active: [1] 99.6% | [2] 99.8% | [3] 99.8% | [4] 99.6% | [5] 99.5% | [6] 99.7%

c1ccc(-c2nnn(CCN3CCCCC3)n2)cc1
inactive: [1] 33.1% | [2] 20.9% | [3] -3.9% | [4] 12.1% | [5] 34% | [6] 23.5%
